# Bioassay records: PubChem BioAssay, Broad Institute
# DUX4 inh – inhibitors of DUX4-driven ZSCAN4 reporter expression, primary screen, 293T cells, Gaussia and Italica luciferase | 37,000 compounds, 0.8% hits | 293T-iDUX4 ZSCAN4-Gaussia luciferase reporter, 24 h; hits give low values | activity change, negative = inhibition, % (no concentration beside the values) | AID 1224904, 2016;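 active = mean inhibition of at least 10% in the main channel, exceeding the control channel by a set limit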;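 note: 0% = median of neutral control wells and -100% = median of positive control wells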
# * = called active by the depositor; ! = a repeat was not active. Shown is part of a subset that was picked to be rich in hits.
SMILES,DUX4 inh
CC(C)[C@H]1CC=CC[C@H](C)Oc2ccccc2C(=O)N(C)[C@@H](C)C(=O)N1 (mixture of isomers),-1
COc1ccc(NC(=O)N2C[C@@H]3N[C@H](C2)C3c2ccc(-c3cccc(F)c3)cc2)cc1 (stereo partly drawn),-4
O=C(C[C@@H]1C[C@@H]2c3cc(NC(=O)C4CCC4)ccc3O[C@@H]2[C@@H](CO)O1)NCc1ccccn1,1
c1cncc(-c2ccc(C3[C@H]4CNC[C@@H]3N4Cc3ccc4c(c3)OCO4)cc2)c1 (stereo partly drawn),20
COc1cccc(-c2ccc(C3[C@H]4CNC[C@@H]3N4S(=O)(=O)c3cn(C)cn3)cc2)c1 (stereo partly drawn),14
CCCC#Cc1ccc([C@@H]2[C@H](C#N)N(C(=O)C3CCCC3)[C@H]2CO)cc1,-2
CCC(=O)N1CC(=O)N2[C@H](CO)[C@H](c3ccc(-c4ccccc4F)cc3)[C@H]2C1,-5
COCC(=O)N1CC[C@@H]2[C@@H](CO)Nc3ccc(C#Cc4ccc(F)cc4)cc3[C@@H]21,15
O=C(NC1CCCC1)N1CCCCN2[C@H](C1)[C@H](c1ccc(-c3ccccc3)cc1)[C@@H]2CO,1
COCC(=O)Nc1ccc2c(c1)C(=O)N(C)C[C@H](OC)[C@@H](C)CN(Cc1cccc(F)c1)[C@H](C)CO2,1
C[C@H]1CN([C@@H](C)CO)C(=O)c2cc(NC(=O)CCC(F)(F)F)ccc2O[C@@H]1CN(C)S(=O)(=O)c1ccc(F)cc1,5
C[C@@H]1CN([C@@H](C)CO)S(=O)(=O)c2ccc(Br)cc2O[C@H]1CN(C)C(=O)C1CC1,1
CN(C)C(=O)C[C@@H]1CC[C@H]2[C@@H](COC[C@H](O)CN2CC2CCOCC2)O1,2
OC[C@@H]1[C@@H](c2ccc(C#CC3(O)CCCC3)cc2)[C@H]2CN(Cc3ccccc3F)CCCCN12,7
CN1c2ccc(-c3cccc(F)c3)cc2[C@H]2[C@H](CCN2C(=O)C2CCC2)[C@H]1CO,-7
COc1cccc(CN2C[C@@H]3N[C@H](C2)C3c2ccc(-c3ccncc3)cc2)c1 (stereo partly drawn),-26*!
N#Cc1ccc(-c2ccc([C@H]3[C@@H](CO)N4CCCCN(C(=O)Nc5ccc(F)cc5)C[C@H]34)cc2)cc1,-39*
COCC#Cc1ccc([C@H]2[C@@H](CO)N3CCCCN(S(=O)(=O)c4ccc(OC)cc4)C[C@H]23)cc1,3
COc1ccccc1CN1[C@@H]2CNC[C@H]1C2c1ccc(-c2ccncc2)cc1 (stereo partly drawn),14
O=S(=O)(Cc1ccccc1)N1CCCCN2[C@H](CO)[C@H](c3ccc(-c4ccc(F)cc4)cc3)[C@@H]2C1,-7
N#Cc1cccc(-c2ccc(C3[C@@H]4CN(C(=O)c5ccncc5)C[C@H]3N4)cc2)c1 (stereo partly drawn),1
COc1ccc(CNC(=O)C[C@@H]2CC[C@H](NC(=O)CN(C)C)[C@@H](CO)O2)cc1,3
Cc1cccc(-c2ccc(C3[C@H]4CNC[C@@H]3N4Cc3cccc(F)c3)cc2)c1 (stereo partly drawn),8
COc1cccc(S(=O)(=O)N2CCCCN3[C@@H](CO)[C@@H](c4ccc(C#CC5CC5)cc4)[C@@H]3C2)c1,6
O=C(c1ccc(F)cc1)N1CC2(C1)[C@@H](c1ccccc1)[C@@H](CO)N2Cc1ccccn1,-1
SMILES,DUX4 inh
O=C1CN(S(=O)(=O)c2ccccc2)C[C@@H]2[C@H](c3ccc(C4=CCCC4)cc3)[C@@H](CO)N12,3
C[C@H]1CN([C@@H](C)CO)C(=O)CCCn2nncc2CO[C@@H]1CN(C)Cc1ccc(C(=O)O)cc1,0
O=C(C[C@@H]1C[C@H]2c3cc(NC(=O)NC4CCCCC4)ccc3O[C@H]2[C@H](CO)O1)NCC(F)(F)F,-1
COc1ccccc1-c1ccc([C@H]2[C@H](CO)N3CCCCN(Cc4ccncc4)C[C@@H]23)cc1,2
Cc1cccc(-c2ccc(C3[C@@H]4CN(C(=O)C5CCOCC5)C[C@H]3N4)cc2)c1 (stereo partly drawn),7
CCC(=O)N1CC[C@@H]2[C@H](CO)Nc3ccc(C#Cc4ccc(OC)cc4)cc3[C@@H]21,3
CN1CCCCN2[C@@H](CO)[C@H](c3ccc(C#Cc4ccccc4F)cc3)[C@@H]2C1,2
C[C@H]1CN([C@@H](C)CO)C(=O)c2ccccc2-c2ccccc2CO[C@@H]1CN(C)C(=O)C1CC1,-1
COc1ccc2c3c(n(C)c2c1)[C@@H](CO)N(C)CC31CN(C(=O)c2ccccc2F)C1,-35*
O=C([C@H]1[C@H](CO)[C@H]2Cn3c(ccc(-c4ccccc4)c3=O)[C@H]2N1CCC(F)(F)F)N1CCOCC1,2
COc1ccc(CN2CC3(C2)CN(Cc2ccc4c(c2)OCO4)[C@H](CO)c2[nH]c4cc(OC)ccc4c23)cc1,-58*
C[C@@H]1CN([C@@H](C)CO)C(=O)c2cc(C#CCC3CCCC3)cnc2O[C@H]1CN(C)S(=O)(=O)c1cccs1,-1
COc1ccc2c3c(n(C)c2c1)[C@@H](CO)N(C(=O)Nc1ccccc1F)CC31CN(C(C)=O)C1,5
O=S(=O)(c1ccccc1F)N1C[C@@H]2N[C@H](C1)C2c1ccc(-c2ccncc2)cc1 (stereo partly drawn),-4
CCCNC(=O)N1[C@H](CO)[C@@H]2c3ccccc3N(C(=O)Nc3cccc(F)c3)C[C@@H]21,3
O=C(C1CC1)N1CCCCN2[C@H](CO)[C@H](c3ccc(-c4cccc(F)c4)cc3)[C@@H]2C1,-22*
COc1ccc2c3c([nH]c2c1)[C@@H](CO)N(C(=O)c1ccc(F)cc1)CC31CCN(C(=O)NC(C)C)CC1,-16*
CCC(=O)N1[C@H](C(=O)N(C)C)[C@@H](CO)[C@@H]2Cn3c(ccc(-c4ccccc4)c3=O)[C@@H]21,4
CCCC#Cc1ccc([C@H]2[C@H]3CN(Cc4ccncc4)CCCCN3[C@H]2CO)cc1,-9
CC(C)C(=O)Nc1ccc2c(c1)C(=O)N(C)[C@H]1CC[C@H](CC(=O)NCC3CC3)O[C@H]1CO2,-3
COc1ccccc1-c1ccc(C2[C@@H]3CN(Cc4nccs4)C[C@H]2N3)cc1 (stereo partly drawn),-43*
CCC(=O)N1Cc2cc(C(=O)N3CCN(C)CC3)nc(-c3cccc(-c4cccnc4)c3)c2[C@H]1CCO,3
COc1ccccc1NC(=O)N1CC(=O)N2[C@H](CO)[C@H](c3ccc(C#CCC(C)C)cc3)[C@@H]2C1,7
Cc1cccc(-c2ccc([C@H]3[C@@H](CO)N4CCCCN(Cc5ccncc5)C[C@H]34)cc2)c1,-7
COc1ccccc1C#Cc1ccc2c(c1)[C@H]1[C@H](CCN1C(=O)CN1CCOCC1)[C@H](CO)N2,-21*
